# Test results reported in the supplement of paper PMC8728848.
# Only a selection was taken, and the strongest signals are over-represented in it overall.
# B1: RbmA (Vibrio cholerae), A0A2H4NFB8 (protein)
# chain: MSNFKGSIMNKRHYYLASCLALLFSTASYAEVDCELQPVIEANLSLNQNQLASNGGYISSQLGIRNESCETVKFKYWLSIKGPEGIYFPAKAVVGVDTAQQESDALTDGRMLNVTRGFWVPEYMADGKYTVSLQVVAENGEVFKANQEFVKGGDLNSLPELNGLTIDIKNQFGINSVESTGGFVPFTIDLNNGREGEAKVEFWMTAVGPDGLIIPVHSREKWMIIAGNTFSKVRGINFDKSYPAGEYTINAQVVDIVSGERVEQLMTVVKK
# What was measured:
# Test in all cases: glycan array binding signal (z-score within array); higher = stronger binding
# Details in all cases: glycan notation: IUPAC condensed, linker removed
# Fuc(a1-2)Gal = target: Fuc(a1-2)Gal
# In short: (§1)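 Glycan array binding is given as a within-array Z-score, which can be read as non-binding when negative. The arrays, 3228 of them, came from the Consortium for Functional Glycomics database and were retained only where the protein sequence was available. Z-scores were averaged across arrays of the same protein sequence at different concentrations or buffers and across linkers.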
# [1] = target: Fuc(a1-2)Gal(b1-4)GlcNAc(b1-2)Man(a1-3)[Fuc(a1-2)Gal(b1-4)GlcNAc(b1-2)Man(a1-6)]Man(b1-4)GlcNAc(b1-4)GlcNAc
# In short: as §1
# [2] = target: Fuc(a1-2)[Gal(a1-3)]Gal(b1-3)GlcNAc
# In short: as §1
# [3] = target: Fuc(a1-2)[Gal(a1-3)]Gal(b1-4)GlcNAc
# In short: as §1
# [4] = target: Fuc(a1-2)[GalNAc(a1-3)]Gal
# In short: as §1
# [5] = target: Fuc(a1-2)[GalNAc(a1-3)]Gal(b1-4)GlcNAc(b1-2)Man
# In short: as §1
# [6] = target: Fuc(a1-2)[GalNAc(a1-3)]Gal(b1-4)GlcNAc(b1-2)Man(a1-3)[Fuc(a1-2)[GalNAc(a1-3)]Gal(b1-4)GlcNAc(b1-2)Man(a1-6)]Man(b1-4)GlcNAc(b1-4)GlcNAc
# In short: as §1
# [7] = target: Fuc(a1-2)[GalNAc(a1-3)]Gal(b1-4)GlcNAc(b1-3)GalNAc
# In short: as §1
# Fuc(a1-3)GlcNAc = target: Fuc(a1-3)GlcNAc
# In short: as §1
# [8] = target: Fuc(a1-3)[Gal(b1-4)]GlcNAc(b1-2)Man
# In short: as §1
# [9] = target: Fuc(a1-3)[GalNAc(b1-4)]GlcNAc
# In short: as §1
# [10] = target: Gal(a1-3)Gal(b1-3)[Fuc(a1-4)]GlcNAc(b1-2)Man(a1-3)[Gal(a1-3)Gal(b1-3)[Fuc(a1-4)]GlcNAc(b1-2)Man(a1-6)]Man(b1-4)GlcNAc(b1-4)GlcNAc
# In short: as §1
# [11] = target: Gal(a1-3)Gal(b1-4)[Fuc(a1-3)]GlcNAc(b1-2)Man(a1-3)[Gal(a1-3)Gal(b1-4)[Fuc(a1-3)]GlcNAc(b1-2)Man(a1-6)]Man(b1-4)GlcNAc(b1-4)GlcNAc
# In short: as §1
# [12] = target: Gal(a1-4)Gal(b1-3)GlcNAc(b1-2)Man(a1-3)[Gal(a1-4)Gal(b1-3)GlcNAc(b1-2)Man(a1-6)]Man(b1-4)GlcNAc(b1-4)GlcNAc
# In short: as §1
# [13] = target: Gal(a1-4)Gal(b1-4)GlcNAc(b1-3)Gal(b1-4)Glc
# In short: as §1
# Gal(b1-2)Gal = target: Gal(b1-2)Gal
# In short: as §1
# [14] = target: Gal(b1-3)GalNAc(b1-4)Gal(b1-4)Glc
# In short: as §1
# [15] = target: Gal(b1-3)GlcNAc(b1-2)[Gal(b1-3)GlcNAc(b1-6)]Man(a1-6)[Gal(b1-3)GlcNAc(b1-2)Man(a1-3)]Man(b1-4)GlcNAc(b1-4)GlcNAc
# In short: as §1
# Gal(b1-3)GlcNAc6S = target: Gal(b1-3)GlcNAc6S
# In short: as §1
# [16] = target: Gal(b1-4)GlcNAc(b1-2)Man(a1-3)[GlcNAc(b1-2)Man(a1-6)]Man(b1-4)GlcNAc(b1-4)GlcNAc
# In short: as §1
# [17] = target: Gal(b1-4)GlcNAc(b1-3)Gal(b1-4)GlcNAc(b1-3)Gal(b1-4)GlcNAc(b1-3)Gal(b1-4)GlcNAc(b1-2)[Gal(b1-4)GlcNAc(b1-3)Gal(b1-4)GlcNAc(b1-3)Gal(b1-4)GlcNAc(b1-3)Gal(b1-4)GlcNAc(b1-6)]Man(a1-6)[Gal(b1-4)GlcNAc(b1-3)Gal(b1-4)GlcNAc(b1-3)Gal(b1-4)GlcNAc(b1-3)Gal(b1-4)GlcNAc(b1-2)Man(a1-3)]Man(b1-4)GlcNAc(b1-4)[Fuc(a1-6)]GlcNAc
# In short: as §1
# [18] = target: Gal(b1-4)GlcNAc(b1-3)Gal(b1-4)GlcNAc(b1-3)Gal(b1-4)GlcNAc(b1-3)Gal(b1-4)GlcNAc(b1-3)Gal(b1-4)GlcNAc(b1-2)Man(a1-3)[Gal(b1-4)GlcNAc(b1-3)Gal(b1-4)GlcNAc(b1-3)Gal(b1-4)GlcNAc(b1-3)Gal(b1-4)GlcNAc(b1-3)Gal(b1-4)GlcNAc(b1-2)Man(a1-6)]Man(b1-4)GlcNAc(b1-4)GlcNAc
# In short: as §1
# [19] = target: Gal(b1-4)GlcNAc(b1-3)Gal(b1-4)GlcNAc(b1-3)Gal(b1-4)GlcNAc(b1-3)Gal(b1-4)GlcNAc(b1-3)Gal(b1-4)GlcNAc(b1-2)[Gal(b1-4)GlcNAc(b1-3)Gal(b1-4)GlcNAc(b1-3)Gal(b1-4)GlcNAc(b1-3)Gal(b1-4)GlcNAc(b1-3)Gal(b1-4)GlcNAc(b1-6)]Man(a1-6)[Gal(b1-4)GlcNAc(b1-3)Gal(b1-4)GlcNAc(b1-3)Gal(b1-4)GlcNAc(b1-3)Gal(b1-4)GlcNAc(b1-3)Gal(b1-4)GlcNAc(b1-2)Man(a1-3)]Man(b1-4)GlcNAc(b1-4)[Fuc(a1-6)]GlcNAc
# In short: as §1
# Gal4S(b1-4)GlcNAc = target: Gal4S(b1-4)GlcNAc
# In short: as §1
# Gal6S(b1-3)GlcNAc6S = target: Gal6S(b1-3)GlcNAc6S
# In short: as §1
# [20] = target: GalNAc(b1-4)GlcNAc(b1-3)GalNAc(b1-4)GlcNAc
# In short: as §1
# GlcA(b1-6)Gal = target: GlcA(b1-6)Gal
# In short: as §1
# [21] = target: GlcNAc(a1-4)Gal(b1-4)GlcNAc(b1-3)Gal(b1-4)GlcNAc(b1-3)Gal(b1-4)GlcNAc
# In short: as §1
# [22] = target: GlcNAc(a1-4)Gal(b1-4)GlcNAc(b1-3)Gal(b1-4)[Fuc(a1-3)]GlcNAc(b1-3)Gal(b1-4)[Fuc(a1-3)]GlcNAc
# In short: as §1
# [23] = target: GlcNAc(b1-3)Gal(b1-4)GlcNAc(b1-2)Man(a1-3)[GlcNAc(b1-3)Gal(b1-4)GlcNAc(b1-2)Man(a1-6)]Man(b1-4)GlcNAc(b1-4)GlcNAc
# In short: as §1
# [24] = target: GlcNAc(b1-3)Gal(b1-4)GlcNAc(b1-3)Gal(b1-4)GlcNAc(b1-3)Gal(b1-4)GlcNAc(b1-2)Man(a1-3)[GlcNAc(b1-3)Gal(b1-4)GlcNAc(b1-3)Gal(b1-4)GlcNAc(b1-3)Gal(b1-4)GlcNAc(b1-2)Man(a1-6)]Man(b1-4)GlcNAc(b1-4)[Fuc(a1-6)]GlcNAc
# In short: as §1
# [25] = target: GlcNAc(b1-3)Gal(b1-4)GlcNAc(b1-3)Gal(b1-4)GlcNAc(b1-3)Gal(b1-4)GlcNAc(b1-2)[GlcNAc(b1-3)Gal(b1-4)GlcNAc(b1-3)Gal(b1-4)GlcNAc(b1-3)Gal(b1-4)GlcNAc(b1-6)]Man(a1-6)[GlcNAc(b1-3)Gal(b1-4)GlcNAc(b1-3)Gal(b1-4)GlcNAc(b1-3)Gal(b1-4)GlcNAc(b1-2)Man(a1-3)]Man(b1-4)GlcNAc(b1-4)[Fuc(a1-6)]GlcNAc
# In short: as §1
# [26] = target: GlcNAc(b1-3)[GlcNAc(b1-4)][GlcNAc(b1-6)]GlcNAc
# In short: as §1
# Man(a1-3)[Man(a1-6)]Man = target: Man(a1-3)[Man(a1-6)]Man
# In short: as §1
# [27] = target: Neu5Ac(a2-3)Gal(b1-3)GlcNAc(b1-3)Gal(b1-3)GlcNAc
# In short: as §1
# [28] = target: Neu5Ac(a2-3)Gal(b1-3)[Fuc(a1-4)]GlcNAc
# In short: as §1
# [29] = target: Neu5Ac(a2-3)Gal(b1-3)[Neu5Ac(a2-6)]GalNAc
# In short: as §1
# [30] = target: Neu5Ac(a2-3)Gal(b1-4)GlcNAc
# In short: as §1
# [31] = target: Neu5Ac(a2-3)Gal(b1-4)GlcNAc(b1-2)Man
# In short: as §1
# [32] = target: Neu5Ac(a2-3)Gal(b1-4)GlcNAc(b1-3)Gal(b1-3)GlcNAc
# In short: as §1
# [33] = target: Neu5Ac(a2-3)Gal(b1-4)GlcNAc6S
# In short: as §1
# [34] = target: Neu5Ac(a2-3)Gal(b1-4)[Fuc(a1-3)]GlcNAc(b1-3)GalNAc
# In short: as §1
# [35] = target: Neu5Ac(a2-3)Gal(b1-4)[Fuc(a1-3)]GlcNAc6S
# In short: as §1
# [36] = target: Neu5Ac(a2-6)Gal(b1-4)GlcNAc(b1-2)Man(a1-6)[Gal(b1-4)GlcNAc(b1-2)Man(a1-3)]Man(b1-4)GlcNAc(b1-4)GlcNAc
# In short: as §1
# [37] = target: Neu5Ac(a2-6)Gal(b1-4)GlcNAc(b1-2)Man(a1-6)[GlcNAc(b1-2)Man(a1-3)]Man(b1-4)GlcNAc(b1-4)GlcNAc
# In short: as §1
# [38] = target: Neu5Ac(a2-6)Gal(b1-4)GlcNAc(b1-3)Gal(b1-4)GlcNAc(b1-3)Gal(b1-4)GlcNAc(b1-2)Man(a1-3)[Neu5Ac(a2-6)Gal(b1-4)GlcNAc(b1-3)Gal(b1-4)GlcNAc(b1-3)Gal(b1-4)GlcNAc(b1-2)Man(a1-6)]GalNAc
# In short: as §1
# [39] = target: Neu5Ac(a2-6)GlcNAc(b1-4)GlcNAc
# In short: as §1
# [40] = target: Neu5Ac(a2-8)Neu5Ac(a2-8)Neu5Ac(a2-3)[Gal(b1-3)GalNAc(b1-4)]Gal(b1-4)Glc
# In short: as §1
# Neu5Gc(a2-3)Gal(b1-4)Glc = target: Neu5Gc(a2-3)Gal(b1-4)Glc
# In short: as §1
binder,measurement,setting,value
B1,glycan array binding signal (z-score),Fuc(a1-2)Gal,0.097
same,glycan array binding signal (z-score),[1],3.71
same,glycan array binding signal (z-score),[2],1.13
same,glycan array binding signal (z-score),[3],-0.42
same,glycan array binding signal (z-score),[4],0.428
same,glycan array binding signal (z-score),[5],-0.393
same,glycan array binding signal (z-score),[6],-0.735
same,glycan array binding signal (z-score),[7],2.25
same,glycan array binding signal (z-score),Fuc(a1-3)GlcNAc,-0.597
same,glycan array binding signal (z-score),[8],-0.564
same,glycan array binding signal (z-score),[9],-0.002
same,glycan array binding signal (z-score),[10],-0.276
same,glycan array binding signal (z-score),[11],0.837
same,glycan array binding signal (z-score),[12],0.508
same,glycan array binding signal (z-score),[13],0.028
same,glycan array binding signal (z-score),Gal(b1-2)Gal,-0.082
same,glycan array binding signal (z-score),[14],0.503
same,glycan array binding signal (z-score),[15],-0.69
same,glycan array binding signal (z-score),Gal(b1-3)GlcNAc6S,-0.734
same,glycan array binding signal (z-score),[16],-0.515
same,glycan array binding signal (z-score),[17],4.03
same,glycan array binding signal (z-score),[18],5.93
same,glycan array binding signal (z-score),[19],7.99
same,glycan array binding signal (z-score),Gal4S(b1-4)GlcNAc,3.32
same,glycan array binding signal (z-score),Gal6S(b1-3)GlcNAc6S,-0.99
same,glycan array binding signal (z-score),[20],2.09
same,glycan array binding signal (z-score),GlcA(b1-6)Gal,-0.721
same,glycan array binding signal (z-score),[21],3.48
same,glycan array binding signal (z-score),[22],4.35
same,glycan array binding signal (z-score),[23],-0.474
same,glycan array binding signal (z-score),[24],3.92
same,glycan array binding signal (z-score),[25],0.187
same,glycan array binding signal (z-score),[26],0.095
same,glycan array binding signal (z-score),Man(a1-3)[Man(a1-6)]Man,0.76
same,glycan array binding signal (z-score),[27],-0.516
same,glycan array binding signal (z-score),[28],-1.17
same,glycan array binding signal (z-score),[29],0.382
same,glycan array binding signal (z-score),[30],-0.847
same,glycan array binding signal (z-score),[31],3.52
same,glycan array binding signal (z-score),[32],-0.862
same,glycan array binding signal (z-score),[33],3
same,glycan array binding signal (z-score),[34],3.93
same,glycan array binding signal (z-score),[35],-0.009
same,glycan array binding signal (z-score),[36],-0.289
same,glycan array binding signal (z-score),[37],-0.799
same,glycan array binding signal (z-score),[38],1.63
same,glycan array binding signal (z-score),[39],-0.396
same,glycan array binding signal (z-score),[40],-0.211
same,glycan array binding signal (z-score),Neu5Gc(a2-3)Gal(b1-4)Glc,0.337
